One assay has as its system Es-2. Briefly: Primary qHTS to identify gynecologic anti-cancer compounds using libraries of approved drugs and bioactive compounds (AID 1345084). Further: nearly all actives have a fitted effect of over 55% in size. The settings on record: Gynecologic cancer cell panel viability, ATPlite luminescence, 48 h; series mostly up to 57.5 µM. A digest of the protocol: (§1)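 Five-concentration response, 48 h; readout is ATP-driven luciferase luminescence.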

For a further assay, the system named is HeLa. The assay is described as above. The settings on record: Gynecologic cancer cell panel viability, ATPlite luminescence, 48 h; series mostly up to 57.5 µM. A digest of the protocol: as §1
(In general: Cellular ATP, detected with luciferase, serves as a proxy for viable cell number.)

A further assay deals with Hek293T. The assay is described as above. The settings on record: Gynecologic cancer cell panel viability, ATPlite luminescence, 48 h, control line for the selectivity index; series mostly up to 57.5 µM. The method, boiled down: as §1
Another assay concerns JEG-3. Described as above. The settings on record: Gynecologic cancer cell panel viability, ATPlite luminescence, 48 h; series mostly up to 57.5 µM. The method, boiled down:
as §1

Another assay relates to OV90. The description is as above. The conditions noted are these: Gynecologic cancer cell panel viability, ATPlite luminescence, 48 h; series mostly up to 57.5 µM. The method, boiled down:
as §1

In another assay the test system is PA-1. The description is as above. The conditions noted are these: Gynecologic cancer cell panel viability, ATPlite luminescence, 48 h; series mostly up to 57.5 µM. A digest of the protocol:
as §1

In a further assay the test system is SKOV3. The assay is described as above. The settings on record: Gynecologic cancer cell panel viability, ATPlite luminescence, 48 h; series mostly up to 57.5 µM. A digest of the protocol: as §1
The subject of the next assay is Tov-21-G. The assay is described as above. The settings on record: Gynecologic cancer cell panel viability, ATPlite luminescence, 48 h; series mostly up to 57.5 µM. A digest of the protocol:
as §1

The subject of another assay is Tov112D. The assay is described as above. The settings on record: Gynecologic cancer cell panel viability, ATPlite luminescence, 48 h; series mostly up to 57.5 µM. A digest of the protocol: as §1
Assay [1] is described as follows: Drug repurposing screens with cells derived from glioblastoma tumor samples (AID 1345199). Further: nearly all actives have a fitted effect of over 40% in size. The settings on record: GBM patient neurospheres viability, ATP luminescence, 48 h. The method, boiled down:
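Primary testing used CD133+ neurospheres from four GBM patients, seven concentrations, 48 h exposure and ATP-based viability; confirmation added three slower-growing patient lines.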

Where [2] appears, read: at 45.9 µM (top of the series), tumour line B.
[3] abbreviates: at 45.9 µM (top of the series), tumour line D.
Setting [4] is: at 46 µM (top of the series), tumour line A.
Where [5] appears, read: at 46.1 µM (top of the series), tumour line C.

Results on 20 compounds are retold here after PubChem BioAssay (NCATS).

Several values for one entry are separate records, joined by “and”; a condition that tells them apart may be missing. Equal values may be shown once. Records with an inconclusive call do not appear. Unmarked numbers belong to inactive results. Activity calls are given as the source filed them. The call rests on the fitted dose curve; in most records, active means well fitted curve in the direction sought with a large enough effect; inconclusive means small, poorly fitted or top-dose-only effect, or another doubt; inactive means no such curve, though single readings can be large; an effect the other way counts as inactive or inconclusive.
On the % scale 0 is the no-effect control and ±100 the full control effect; potency means the concentration at half of the fitted maximal effect.

Regarding `CS(=O)(=O)N(Cc1ccco1)CC(O)Cn1c2ccccc2c2ccccc21` (stereo not given), the Potency result in the assay with Es-2, in the assay on HeLa, in the assay with Hek293T, in the assay with JEG-3, in the assay with OV90 and in the assay with PA-1 was “inactive” each time. For the same compound, the Potency entry in the assay on SKOV3, in the assay on Tov-21-G and in the assay with Tov112D was “inactive” in each case.

`C[N+](C)(C)CCCCCC[N+](C)(C)C`: the Potency result in the assay on Es-2, in the assay with HeLa, in the assay on Hek293T, in the assay on JEG-3, in the assay on OV90 and in the assay with PA-1 was “inactive” each time. The Potency result with SKOV3, in the assay with Tov-21-G and with Tov112D was “inactive” in each case. Further, the activity, negative = cell killing in assay [1] (setting [2]) is -9.48%; in assay [1] (setting [3]) it was -17.5%; in assay [1] (setting [4]), -4.52%; in [1] (setting [5]) it was 8.25%.

Consider `CCN(CC)CCNC(=O)c1ccc(N)cc1`, for which the Potency entry in the assay on Es-2, in the assay on HeLa, in the assay with Hek293T, in the assay with JEG-3, in the assay on OV90 and in the assay with PA-1 was “inactive” in each case. Moreover, the Potency result with SKOV3, with Tov-21-G and with Tov112D was “inactive” in each case. The activity, negative = cell killing in assay [1] (setting [2]) was -3.23%; in assay [1] (setting [5]) it was 15.6%.

Take `CS(=O)c1ccc(-c2nc(-c3ccc(F)cc3)c(-c3ccncc3)[nH]2)cc1` (stereo not given): the Potency result in the assay with Es-2, in the assay on HeLa, with Hek293T, in the assay on JEG-3, in the assay with OV90 and in the assay on PA-1 was “inactive” throughout. Further, the Potency entry with SKOV3, in the assay with Tov-21-G and with Tov112D was “inactive” in each case.

Take `O=C(O)CCc1nc(-c2ccccc2)c(-c2ccccc2)o1`: the Potency entry in the assay on Es-2, in the assay with HeLa, with Hek293T, in the assay with JEG-3, in the assay on OV90 and in the assay on PA-1 was “inactive” throughout. Moreover, the Potency result with SKOV3, in the assay with Tov-21-G and in the assay on Tov112D was “inactive” throughout. Further, the activity, negative = cell killing was -13% in assay [1] (setting [2]), 3.1% in assay [1] (setting [3]) and -11.6% in assay [1] (setting [5]).

Regarding `CC1CCC(C(=O)N(c2cc(C#CC(C)(C)C)sc2C(=O)O)C2CCC(O)CC2)CC1` (stereo not given), the Potency result in the assay with Es-2, in the assay on HeLa, with Hek293T, with OV90, in the assay with PA-1 and in the assay with Tov-21-G was “inactive” each time. Further, in the assay with Tov112D, the Potency entry is “inactive”.

For the compound `COc1cc2ncnc(-n3nc(-c4ccccn4)nc3N)c2cc1OC`, the Potency result with Es-2, with HeLa, in the assay with Hek293T, in the assay with JEG-3, with OV90 and in the assay on PA-1 was “inactive” throughout. For the same compound, the Potency entry with Tov-21-G and with Tov112D was “inactive” throughout.

In the case of `O=c1[nH]cnc2c1ncn2[C@H]1CC[C@@H](CO)O1`, the Potency entry with Es-2, with HeLa, in the assay with Hek293T, in the assay with JEG-3, in the assay on OV90 and in the assay with PA-1 was “inactive” each time. In addition, the Potency result in the assay with SKOV3, with Tov-21-G and with Tov112D was “inactive” each time. For the same compound, the activity, negative = cell killing is -2.39% in assay [1] (setting [2]), 8.81% in assay [1] (setting [3]), -25.7% in assay [1] (setting [4]) and -15.1% in [1] (setting [5]).

For `CCN1CCC[C@H]1CNC(=O)c1cc(S(N)(=O)=O)ccc1OC`, the Potency result in the assay on Es-2, with HeLa, in the assay with Hek293T, in the assay on JEG-3, in the assay with OV90 and with PA-1 was “inactive” each time. Also, the Potency result in the assay with SKOV3, with Tov-21-G and with Tov112D was “inactive” each time. For the same compound, the activity, negative = cell killing in assay [1] (setting [2]) is 0.712%; in assay [1] (setting [3]), -10.3%; in assay [1] (setting [4]), -29.7%; in [1] (setting [5]) it was 1.29%.

As to `CCCNC(=O)NS(=O)(=O)c1ccc(Cl)cc1`, the Potency entry in the assay on Es-2, in the assay with HeLa, in the assay with Hek293T, in the assay on JEG-3, with OV90 and with PA-1 was “inactive” each time. Further, the Potency entry with SKOV3, in the assay with Tov-21-G and in the assay with Tov112D was “inactive” each time. Also, the activity, negative = cell killing in assay [1] (setting [2]) was -7.96%; in [1] (setting [3]) it was 5.01%; in assay [1] (setting [4]) it was -11.4%; in assay [1] (setting [5]), -13.2%.

Take `Cc1nc(N)sc1-c1ccnc(Nc2ccc(N3CCOCC3)cc2)n1`: the Potency is 10 µM (active) with Es-2; 2.51 µM (active) in the assay on HeLa; 15.8 µM (active) in the assay with OV90; 8.91 µM (active) in the assay with PA-1; 8.91 µM (active) in the assay on SKOV3; 14.1 µM (active) in the assay on Tov-21-G. The Potency in the assay on Tov112D is 12.6 µM (active).

Regarding `CCN(CC)CCOC(=O)c1ccc(N)cc1`, the Potency entry with Es-2, in the assay with HeLa, in the assay on Hek293T, in the assay on JEG-3, in the assay on OV90 and with PA-1 was “inactive” throughout. Moreover, the Potency result with SKOV3, with Tov-21-G and in the assay on Tov112D was “inactive” in each case. For the same compound, the activity, negative = cell killing is 5.7% in assay [1] (at 20 µM (top of the series), tumour line C); -3.94% in assay [1] (at 21.2 µM (top of the series), tumour line B); 2% in assay [1] (at 21.2 µM (top of the series), tumour line D); -17.4% in [1] (at 21.3 µM (top of the series), tumour line A).

Take `COc1cc(Nc2ncc(F)c(Nc3ccc4c(n3)NC(=O)C(C)(C)O4)n2)cc(OC)c1OC`: the Potency result with Es-2, in the assay on Hek293T and in the assay with JEG-3 was “inactive” each time. Also, the Potency in the assay with HeLa is 31.6 µM (active); with SKOV3, 15.8 µM (active).

Regarding `C[C@@H](O)[C@H]1C(=O)N2C(C(=O)O)=C(S[C@@H]3CN[C@H](C(=O)N(C)C)C3)[C@H](C)[C@H]12`, the Potency entry with Es-2, in the assay with HeLa, in the assay on Hek293T, in the assay with JEG-3, with OV90 and with PA-1 was “inactive” in each case. Besides, the Potency entry in the assay on SKOV3, with Tov-21-G and with Tov112D was “inactive” each time. Further, the activity, negative = cell killing was -4.52% in assay [1] (setting [2]), 4.08% in assay [1] (setting [3]), -23.7% in [1] (setting [4]) and -22.4% in [1] (setting [5]).

With `COc1cc2ncnc(Nc3ccc(F)c(Cl)c3)c2cc1OCCCN1CCOCC1`, the Potency entry in the assay on Es-2, with HeLa, in the assay with Hek293T, with JEG-3, in the assay with OV90 and with PA-1 was “inactive” throughout. In addition, the Potency result in the assay with Tov112D is “inactive”. For the same compound, the Potency in the assay on SKOV3 was 10 µM (active); in assay [1] (tumour line A) it was 5.62 µM (active); in assay [1] (tumour line B) it was 17.8 µM (active); in assay [1] (tumour line D) it was 8.91 µM (active). In assay [1] (setting [5]), the activity, negative = cell killing was -12.4%.

Regarding `COc1ccc2c(Oc3ccc(NC(=O)c4c(C)n(CC(C)(C)O)n(-c5ccccc5)c4=O)nc3)ccnc2c1`, the Potency entry with Es-2, in the assay on HeLa, in the assay with Hek293T, in the assay on JEG-3, with OV90 and in the assay with Tov112D was “inactive” throughout. Moreover, in the assay on PA-1, the Potency is 31.6 µM (active).

Regarding `CC(C)(C)c1ccc(C(O)CCCN2CCC(C(O)(c3ccccc3)c3ccccc3)CC2)cc1` (stereo not given), the Potency entry in the assay with Es-2, in the assay with HeLa, in the assay on Hek293T, in the assay on JEG-3, in the assay with OV90 and with PA-1 was “inactive” each time. Besides, the Potency entry in the assay on SKOV3, with Tov-21-G and with Tov112D was “inactive” in each case. For the same compound, the activity, negative = cell killing in assay [1] (setting [5]) is -2.38%. The Potency was 5.01 µM (active) in [1] (tumour line A), 11.2 µM (active) in assay [1] (tumour line B) and 10 µM (active) in [1] (tumour line D).

In the case of `CN(C)CCC(c1ccccc1)c1ccccn1` (stereo not given), the Potency entry in the assay with Es-2, in the assay with HeLa, with Hek293T, in the assay with JEG-3, in the assay on OV90 and in the assay with PA-1 was “inactive” throughout. Besides, the Potency entry in the assay on SKOV3, with Tov-21-G and in the assay on Tov112D was “inactive” in each case. The activity, negative = cell killing in [1] (setting [2]) is -6.99%; in [1] (setting [3]) it was -4.75%; in assay [1] (setting [4]) it was -22.4%; in assay [1] (setting [5]), -14.6%.

With `COc1ccc2cc(-c3nc(-c4ccc(S(C)=O)cc4)[nH]c3-c3ccncc3)ccc2c1` (stereo not given), the Potency entry in the assay with Es-2, with HeLa, with Hek293T, with JEG-3, in the assay on OV90 and in the assay with PA-1 was “inactive” in each case. Moreover, the Potency entry in the assay with Tov-21-G and in the assay on Tov112D was “inactive” throughout.

Regarding `O=C(CCCCCCC(=O)Nc1ccccc1)NO`, the Potency in the assay with Es-2 is 7.08 µM (active) and 12.6 µM (active); in the assay with HeLa, 8.91 µM (active) and 10 µM (active); with JEG-3, 3.98 µM (active) and 8.91 µM (active); in the assay with SKOV3 it was 3.16 µM (active) and 12.6 µM (active); in the assay on Tov-21-G it was 11.2 µM (active) and 5.01 µM (active); in the assay on Tov112D it was 7.08 µM (active) and 11.2 µM (active).
